Test [1] concerns the target Rap guanine nucleotide exchange factor 3 (Homo sapiens) (UniProt O95398). Put plainly: Confirmatory qHTS for antagonist of cAMP-regulated guanine nucleotide exchange factor 3 (EPAC1) (AID 1645880). Note: nearly all actives have a fitted effect of over 55% in size. Note: potency is the fitted concentration of half-maximal effect. In outline: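 Nucleotide exchange uses 100 nM EPAC1, 250 nM RAP1B-BODIPY-GDP and 50 uM GDP, with compounds in a concentration-titration series. After 5 min at room temperature, fluorescence (480 nm ex/540 nm em) is read every 5 min for 30 min. Data are normalized to control ATA and DMSO.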
For orientation: Quantitative high-throughput screening tests each substance at several concentrations.

For test [2] the target is unchanged. Put plainly: Confirmatory qHTS for agonist of cAMP-regulated guanine nucleotide exchange factor 3 (EPAC1) (AID 1645881).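 For activation: EPAC1 catalysed release of BODIPY-GDP from Rap1B seen as fluorescence loss; 100% = effect of cAMP agonist control.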 Note: nearly all actives have a fitted effect of over 75% in size. Note: potency is the fitted concentration of half-maximal effect.
Test [3] has as its target Rap guanine nucleotide exchange factor 4 (Homo sapiens) (UniProt Q8WZA2). Kind of test: Confirmatory qHTS for agonist of cAMP-regulated guanine nucleotide exchange factor 4 (EPAC2) (AID 1645884). For activation: % is set by controls: 0 for no effect and ±100 for the full control effect.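 Note: nucleotide exchange releases bodipy-GDP from Rap1 and this lowers its fluorescence; nearly all actives have a fitted effect of over 65% in size.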 Note: potency is the fitted concentration of half-maximal effect.
Test [4] shares this target. Put plainly: Confirmatory qHTS for antagonist of cAMP-regulated guanine nucleotide exchange factor 4 (EPAC2) (AID 1645885). For activity change, negative = inhibition: % is set by controls: 0 for no effect and ±100 for the full control effect. Note: nearly all actives have a fitted effect of over 25% in size.
Test [5] concerns the target Rap guanine nucleotide exchange factor 3 (Homo sapiens) (UniProt O95398). Put plainly: Counterscreen qHTS for antagonist of cAMP-regulated guanine nucleotide exchange factor 3 (EPAC1) (AID 1645888).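 Note: fluorescence loss as bound BODIPY-GDP is released from Rap1B; % of control where 0% means no effect.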 The method, boiled down:
(§1)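 Rap1B–BODIPY-GDP (250 nM) with 50 uM GDP; compounds pin-transferred to 9.74 nM–152 uM final (activator) or from 7.32 nM upwards (inhibitor). Fluorescence Ex/Em 480/540 nm read at 5 and 30 min, then after adding cAMP or buffer, at room temperature.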

The target is the same in test [6]. Put plainly: Counterscreen qHTS for agonist of cAMP-regulated guanine nucleotide exchange factor 3 (EPAC1) (AID 1645889). For activation: % of control where 0% means no effect. Note: nearly all actives have a fitted effect of over 40% in size. Note: potency is the fitted concentration of half-maximal effect. The method, boiled down: as §1
A general note: A counterscreen serves to expose hits that act by an unwanted route or on another target.

Consider 18 molecules from PubChem BioAssay (NCATS).

Records with an inconclusive call do not appear. A number with no mark means an inactive call. Active and inactive are the calls of the source. Calls come from the whole dose curve; as a rule, active = well fitted curve in the direction sought with a large enough effect; inconclusive = small, poorly fitted or top-dose-only effect, or another doubt; inactive = no such curve, though single readings can be large; an effect the other way counts as inactive or inconclusive.

Rap guanine nucleotide exchange factor 4 (Homo sapiens), sequence (Q8WZA2 whole entry, looked up): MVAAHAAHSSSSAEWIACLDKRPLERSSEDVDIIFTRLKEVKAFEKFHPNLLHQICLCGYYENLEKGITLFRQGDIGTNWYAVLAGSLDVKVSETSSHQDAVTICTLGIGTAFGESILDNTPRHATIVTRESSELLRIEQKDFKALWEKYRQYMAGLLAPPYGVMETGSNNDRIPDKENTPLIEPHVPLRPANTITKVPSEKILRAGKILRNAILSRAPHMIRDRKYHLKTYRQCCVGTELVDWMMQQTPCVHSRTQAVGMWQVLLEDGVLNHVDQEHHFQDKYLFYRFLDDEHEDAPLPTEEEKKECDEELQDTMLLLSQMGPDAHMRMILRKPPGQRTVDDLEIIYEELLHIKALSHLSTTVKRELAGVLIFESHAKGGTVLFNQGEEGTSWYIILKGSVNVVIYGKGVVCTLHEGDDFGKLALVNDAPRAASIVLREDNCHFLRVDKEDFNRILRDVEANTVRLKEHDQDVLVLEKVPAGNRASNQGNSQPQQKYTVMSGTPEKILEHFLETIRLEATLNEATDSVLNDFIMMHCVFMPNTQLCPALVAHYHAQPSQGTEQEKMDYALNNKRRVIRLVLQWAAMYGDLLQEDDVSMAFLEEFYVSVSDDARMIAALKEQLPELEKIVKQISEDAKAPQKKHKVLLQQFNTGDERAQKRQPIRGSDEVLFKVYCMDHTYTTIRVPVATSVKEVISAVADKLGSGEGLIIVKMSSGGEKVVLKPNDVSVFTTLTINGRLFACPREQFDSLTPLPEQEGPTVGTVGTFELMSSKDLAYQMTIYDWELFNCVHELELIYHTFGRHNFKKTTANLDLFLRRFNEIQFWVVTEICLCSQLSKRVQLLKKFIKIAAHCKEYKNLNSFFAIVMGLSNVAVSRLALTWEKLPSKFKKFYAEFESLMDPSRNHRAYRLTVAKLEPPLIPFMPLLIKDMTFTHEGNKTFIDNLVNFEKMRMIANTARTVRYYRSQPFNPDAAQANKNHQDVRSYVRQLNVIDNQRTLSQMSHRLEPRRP
Rap guanine nucleotide exchange factor 3 (Homo sapiens), sequence (O95398 whole entry, looked up): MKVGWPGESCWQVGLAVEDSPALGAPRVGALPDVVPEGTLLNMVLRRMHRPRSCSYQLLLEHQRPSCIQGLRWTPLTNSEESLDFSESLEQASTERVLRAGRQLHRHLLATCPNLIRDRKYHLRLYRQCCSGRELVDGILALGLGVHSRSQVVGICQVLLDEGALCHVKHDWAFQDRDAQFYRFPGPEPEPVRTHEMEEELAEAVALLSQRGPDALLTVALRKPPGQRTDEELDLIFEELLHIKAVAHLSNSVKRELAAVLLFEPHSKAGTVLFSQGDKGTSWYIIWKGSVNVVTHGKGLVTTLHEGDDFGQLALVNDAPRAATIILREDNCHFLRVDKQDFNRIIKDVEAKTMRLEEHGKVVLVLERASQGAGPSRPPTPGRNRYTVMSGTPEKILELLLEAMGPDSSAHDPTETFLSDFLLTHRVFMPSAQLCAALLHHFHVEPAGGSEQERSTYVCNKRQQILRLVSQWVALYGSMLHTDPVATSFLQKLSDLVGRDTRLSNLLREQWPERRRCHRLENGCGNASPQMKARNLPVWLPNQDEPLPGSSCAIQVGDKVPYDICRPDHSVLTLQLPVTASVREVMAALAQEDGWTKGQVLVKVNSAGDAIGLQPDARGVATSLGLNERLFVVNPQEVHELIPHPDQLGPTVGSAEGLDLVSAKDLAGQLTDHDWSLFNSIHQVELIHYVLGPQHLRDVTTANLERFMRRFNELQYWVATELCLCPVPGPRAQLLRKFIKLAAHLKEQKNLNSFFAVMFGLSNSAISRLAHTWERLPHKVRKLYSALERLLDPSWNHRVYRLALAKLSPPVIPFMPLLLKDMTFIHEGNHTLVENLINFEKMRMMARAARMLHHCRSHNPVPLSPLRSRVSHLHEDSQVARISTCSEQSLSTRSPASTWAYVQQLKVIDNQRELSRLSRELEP

In the case of `CCOC(=O)/C(C#N)=C/c1ccc(N2CCCCC2)cc1`, the Potency result in test [1] and in test [4] was “inactive” each time. Further, the Potency in test [2] was 56.2 µM (active). Also, the activation in test [3] is 7.82% [at 17.1 µM, percent relative to cAMP agonist control]; in test [6], 18.2% [at 30.8 µM]. Besides, the activity change, negative = inhibition in test [5] was -1.56% [at 30.8 µM].

`CC1=NN(c2nc(-c3ccc(Cl)cc3)cs2)C(=O)C1`: the Potency in test [1] was 25.1 µM (active). Also, the Potency entry in test [2] and in test [4] was “inactive” throughout. Moreover, the activation is 4.56% [at 17.1 µM, percent relative to cAMP agonist control] in test [3] and 11% [at 30.8 µM] in test [6]. Also, the activity change, negative = inhibition in test [5] is -0.482% [at 30.8 µM].

As for `O=c1oc2ccccc2nc1/C=C(O)/C=C\c1ccccc1`, the Potency result in test [1], in test [2] and in test [4] was “inactive” in each case. For the same molecule, the activation is 2.36% [at 17.1 µM, percent relative to cAMP agonist control] in test [3] and -0.436% [at 30.8 µM] in test [6]. In test [5], the activity change, negative = inhibition was -9.13% [at 30.8 µM].

For `Cn1cc(C(C[N+](=O)[O-])c2ccccc2)c2ccccc21` (stereo not drawn), the Potency entry in test [1], in test [2] and in test [4] was “inactive” throughout. Moreover, the activation in test [3] was 0.148% [at 17.1 µM, percent relative to cAMP agonist control]; in test [6] it was 13.8% [at 30.8 µM]. Moreover, the activity change, negative = inhibition in test [5] is -4.06% [at 30.8 µM].

Regarding `COCCn1c(SCC(=O)c2ccccc2)nc2cc(C(=O)NC3CCCC3)ccc2c1=O`, the Potency result in test [1], in test [2], in test [3], in test [4], in test [5] and in test [6] was “inactive” in each case.

For `COC(=O)c1ccc(OC(=O)c2ccc(OC)cc2)c(OC)c1`, the Potency result in test [1], in test [2] and in test [4] was “inactive” throughout. The activation in test [3] was 7.15% [at 17.1 µM, percent relative to cAMP agonist control]; in test [6], 6.57% [at 30.8 µM]. Further, the activity change, negative = inhibition in test [5] is -8.27% [at 30.8 µM].

Regarding `Cc1ccc(/C=C/C(=O)c2ccccc(=O)c2O)c(C)c1`, the Potency in test [1] is 44.7 µM (active). The Potency entry in test [2] and in test [4] was “inactive” in each case. Besides, the activation was 1.7% [at 17.1 µM, percent relative to cAMP agonist control] in test [3] and 23.8% [at 30.8 µM] in test [6]. The activity change, negative = inhibition in test [5] is 12.3% [at 30.8 µM].

As to `CN(C)S(=O)(=O)N1CCN(S(=O)(=O)N(C)C)CC1`, the Potency result in test [1], in test [2] and in test [4] was “inactive” in each case. The activation in test [3] is 5.89% [at 17.1 µM, percent relative to cAMP agonist control]; in test [6] it was 1.25% [at 30.8 µM]. The activity change, negative = inhibition in test [5] is -14.8% [at 30.8 µM].

As to `COc1ccc(/C=C2/SC(=S)N(NS(=O)(=O)c3ccccc3)C2=O)cc1`, in test [1], the Potency is 39.8 µM (active). Besides, the Potency entry in test [2] and in test [4] was “inactive” in each case. In addition, the activation in test [3] was -0.663% [at 17.1 µM, percent relative to cAMP agonist control]; in test [6], -1.02% [at 30.8 µM]. Moreover, the activity change, negative = inhibition in test [5] is -9.92% [at 30.8 µM].

For `COc1ccccc1Cc1nc2ccccc2nc1SCC(=O)Nc1ccccc1C(F)(F)F`, the Potency result in test [1], in test [2], in test [3], in test [5] and in test [6] was “inactive” throughout. The outcome in test [4] is “inactive [at 12.7 µM]”.

`O=C(COc1ccc(F)cc1)Nc1nccs1`: the Potency entry in test [1], in test [2], in test [3], in test [4], in test [5] and in test [6] was “inactive” in each case.

`Cc1cccc(NC(=O)CN2C(=O)S/C(=C\c3ccc(O)c([N+](=O)[O-])c3)C2=O)c1`: in test [1], the Potency was 23.9 µM (active). The Potency entry in test [2], in test [3], in test [4], in test [5] and in test [6] was “inactive” throughout.

With `c1ccc2c(c1)oc1c(-c3ccc4nccn4c3)cccc12`, the Potency entry in test [1], in test [2] and in test [4] was “inactive” throughout. For the same molecule, the activation is 0% [at 17.1 µM, percent relative to cAMP agonist control] in test [3] and 14.4% [at 30.8 µM] in test [6]. Moreover, in test [5], the activity change, negative = inhibition is -16.8% [at 30.8 µM].

`CC(C)(C)C(=O)Nc1ccc2nc(SCC(=O)N3CCc4ccccc43)sc2c1`: the Potency result in test [1], in test [2], in test [3], in test [4], in test [5] and in test [6] was “inactive” throughout.

For `Cc1nc(N(C)Cc2ccccc2)c2c(C)c(C)sc2n1`, the Potency result in test [1], in test [2] and in test [4] was “inactive” each time. The activation is 3.14% [at 17.1 µM, percent relative to cAMP agonist control] in test [3] and 11.8% [at 30.8 µM] in test [6]. Besides, in test [5], the activity change, negative = inhibition is -24.2% [at 30.8 µM].

For `COc1cccc(C2c3[nH]c4ccccc4c3CCN2Cc2ncc[nH]2)c1` (stereo not drawn), the Potency entry in test [1], in test [2] and in test [4] was “inactive” each time. The activation was 1.64% [at 17.1 µM, percent relative to cAMP agonist control] in test [3] and 15.1% [at 30.8 µM] in test [6]. The activity change, negative = inhibition in test [5] was -8.75% [at 30.8 µM].

For `COc1cc(OC)nc(Oc2cccc(Cl)c2C)n1`, the Potency entry in test [1], in test [2], in test [3], in test [4], in test [5] and in test [6] was “inactive” in each case.

For `COc1ccccc1/C=C/C=C1\Oc2c(ccc(O)c2CN(C)C)C1=O`, the Potency result in test [1], in test [4] and in test [5] was “inactive” in each case. For the same molecule, the Potency in test [2] is 89.1 µM (active); in test [3] it was 112 µM (active); in test [6], 63.1 µM (active).
